Screening results: PubChem BioAssay, National Center for Advancing Translational Sciences (NCATS)
This is a sample that favours compounds with a hit; in the whole collection about 13% have one here.
Lamin A splicing: qHTS Assay for Modulators of Lamin A Splicing; HeLa LMNA splicing GFP/RFP minigene ratio, 48 h; Potency, µM (doses to about 46.1 µM), hits mostly inhibitors; 200,000 compounds, 0.01% hits; active = well fitted inhibition curve with a large enough effect in the signal ratio, with a control signal flat, not every such curve was filed as active; inconclusive = small, poorly fitted or top-dose-only effect, or effect the other way, or a change in a side signal; the % refers to the signal ratio
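Read-out is the ratio of GFP to DsRed2 object intensity, acquired by 488 nm laser-scanning cytometry on HeLa lamin A-EGFP minigene reporter cells. Compound incubation 48 hrs at 37 °C in Opti-MEM with 2% FBS; DMSO 0.5% final.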
Sfp PPTase inh: qHTS Assay for Inhibitors of Bacillus subtilis Sfp phosphopantetheinyl transferase (PPTase). 4'-phosphopantetheinyl transferase ffp (Bacillus subtilis), Q9F4F7. Biochemical Sfp PPTase activity, qHTS. Potency, µM, most hits filed as inhibitors. 310,000 compounds, 3.5% hits. AID 1490, 2009;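 note: the enzyme is Sfp with the accession as filed and its product quenches rhodamine fluorescence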
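Reaction rates are the 30-min fluorescence difference (ex 525, em 598 nm) in wells containing 15 nM Sfp, 5 uM rhodamine-CoA and 12.5 uM BHQ-2-YbbR at pH 7.6 with 10 mM MgCl2.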
G9a inh: qHTS Assay for Inhibitors of Histone Lysine Methyltransferase G9a. Potency, µM (highest dose often 102 µM), usual class: inhibitors. 350,000 compounds, 8.8% hits. G9a H3K9 monomethylation, AlphaScreen, 2 h; note: nearly all actives have a fitted effect of over 75% in size
Target sequence (Q96KQ7 913-1193 limits assumed): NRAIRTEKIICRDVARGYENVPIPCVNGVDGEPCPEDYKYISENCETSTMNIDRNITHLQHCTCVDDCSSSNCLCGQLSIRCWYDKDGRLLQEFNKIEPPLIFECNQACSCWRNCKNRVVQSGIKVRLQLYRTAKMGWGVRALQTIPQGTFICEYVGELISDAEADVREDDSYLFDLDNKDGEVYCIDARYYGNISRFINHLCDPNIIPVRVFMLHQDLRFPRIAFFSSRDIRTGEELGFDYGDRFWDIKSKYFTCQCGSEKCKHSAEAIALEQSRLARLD
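Methyltransferase reactions run at room temperature for 2 h (20 nM enzyme, 500 nM biotin-H3K9 peptide, 20 uM SAM) after a 15 min compound preincubation; product detected by AlphaScreen beads and anti-H3K9me1 antibody.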
miR-21 reporter: qHTS Assay for Modulators of miRNAs and/orActivators of miR-21; Potency, µM (series often up to 38.3 µM), hits mostly activators; 340,000 tested, under 10 active; HeLa miR-21 FLuc reporter, luciferase, 48 h;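 note: miR-21 action dims this reporter so a rising signal means less miR-21 action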
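HeLa cells stably expressing CMV-driven firefly luciferase with a downstream miR-21 binding sequence, endogenously expressing miR-21, were treated with titrations (up to about 40uM final) for 48 hours at 37 degree Celsius. Luciferase luminescence was read after lysis.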
ALDH1A1 block: qHTS Assay for Inhibitors of Aldehyde Dehydrogenase 1 (ALDH1A1). Potency, µM (doses to about 75.3 µM), hits mostly inhibitors. 220,000 compounds, 7.3% hits. Purified ALDH1A1, NADH fluorescence, propionaldehyde substrate; active = well fitted inhibition curve with a large enough effect, not every such curve was filed as active; inconclusive = small, poorly fitted or top-dose-only effect, or another doubt; inactive = no such curve, though single readings can be large or run the other way
JMJD2E inh: qHTS Assay for Inhibitors of Human Jumonji Domain Containing 2E (JMJD2E); Potency, µM (top dose mostly 57.1 µM), most hits filed as inhibitors; 230,000 compounds, 1.6% hits; AID 2147, 2009; Lysine-specific demethylase 4E (Homo sapiens), B2RXH2; JMJD2E catalytic domain, FDH-coupled NADH fluorescence (FDH is formaldehyde dehydrogenase); note: nearly all actives have a fitted effect of over 50% in size
Target sequence (B2RXH2 1-337 limits assumed): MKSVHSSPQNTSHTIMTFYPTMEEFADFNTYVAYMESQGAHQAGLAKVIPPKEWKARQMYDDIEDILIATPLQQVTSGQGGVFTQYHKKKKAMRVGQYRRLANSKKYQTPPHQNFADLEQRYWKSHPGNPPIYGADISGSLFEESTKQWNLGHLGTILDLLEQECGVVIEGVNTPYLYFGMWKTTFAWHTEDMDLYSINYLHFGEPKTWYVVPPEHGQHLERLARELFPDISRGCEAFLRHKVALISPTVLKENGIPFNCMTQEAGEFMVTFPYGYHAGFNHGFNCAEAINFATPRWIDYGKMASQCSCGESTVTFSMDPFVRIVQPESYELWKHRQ
Numbers stand for hits; - = inactive; ? = inconclusive; . = no result given; [ ] = dose if it differs, or a comment. Unless noted, calls come from the whole dose curve; as a rule, active = well fitted curve in the direction sought with a large enough effect; inconclusive = small, poorly fitted or top-dose-only effect, or another doubt; inactive = no such curve, though single readings can be large; an effect the other way counts as inactive or inconclusive.

SMILES | Lamin A splicing | Sfp PPTase inh | G9a inh | miR-21 reporter | ALDH1A1 block | JMJD2E inh
CN(C)P(=O)(Nc1cccc2ccccc12)Nc1cccc2ccccc12 | . | . | -[12.7 µM] | . | . | .
Cc1ccc(/C=N/N=C2/NC(=O)C(CC(=O)Nc3ccccc3)S2)o1 (stereo unspecified) | - | - | - | - | - | -
COc1ccc(C(=O)C2CCN(C(=O)c3ccc(C)cc3)CC2)cc1 | ? | - | - | - | 5.01µM | -
CCCOc1ccc(CNC(=O)C(CC)n2nc(C)c3sc4ccccc4c3c2=O)cc1 (stereo unspecified) | . | . | - | - | . | .
COc1ccc(-c2c(C)nn3c(N4CCN(c5ccccc5F)CC4)cc(C)nc23)cc1OC | . | . | - | - | . | .
CC(OCC(O)CNCC1COc2ccccc2O1)c1ccc(Cl)cc1 (stereo unspecified) | . | - | 10µM | - | - | ?
COC(=O)/C=C/c1ccc2c(c1)OCO2 | ? | - | - | - | ? | ?
O=C(CC(C(=O)O)P(=O)(c1ccccc1)c1ccccc1)c1ccc(Br)cc1 (stereo unspecified) | . | - | ? | - | . | -
CC(C)NC(=O)COC(=O)/C=C/c1ccco1 | - | 50µM | - | - | - | -
Nc1ccn(-c2ncc(C(F)(F)F)cc2Cl)c(=O)n1 | - | - | -[12.7 µM] | - | - | -
C=Cc1ccc(Cn2c(C)c(CNCCc3ccc(OCC)cc3)c(C(=O)O)c2C)cc1 | . | . | - | - | . | .
Cc1ccc2c(c1)-c1c(cnc3cc(-c4ccccc4)nn13)CO2 | . | . | - | - | . | .
COCCN(C(=O)CN1CCc2ccccc2C1)c1c(N)n(Cc2ccccc2)c(=O)[nH]c1=O | - | - | 40µM | - | - | -
C[C@@H](CC(=O)O)[C@@H](N)C(=O)O | . | - | - | . | - | -
O=C(CCC(=O)Nc1ccccc1)N/N=C/c1ccncc1 | - | ? | - | - | - | -
CC/C(=N/Nc1cccc(C)c1)c1cnnc(SC)n1 | - | - | 7.08µM | - | 9.46µM | -
CC(C)Cn1c(=S)[nH]c2ccccc2c1=O | - | - | - | - | ? | -
COc1cc(CN(C)Cc2ccccc2)cc(OC)c1O | - | ? | 8.9µM | - | - | ?
O=S(=O)(Nc1ncccn1)c1ccc(NC(=S)Nc2ccc(Cl)cc2)cc1 | . | 39.8µM | . | - | 10µM | -
CCOC(=O)C1=C(N)OC2=C(C(=O)CC(C)(C)C2)C1c1ccc(C)s1 (stereo unspecified) | -[9.22 µM] | ? | - | - | 13µM | -
CC(C)C1C(=O)NC(=S)N1S(=O)(=O)c1ccc(C(C)(C)C)cc1 (stereo unspecified) | - | - | 3.16µM | - | 11.2µM | -
CC(=O)NCC(=O)OCC(=O)N1c2ccccc2Sc2ccccc21 | -[9.22 µM] | - | - | - | 25µM | -
COc1ccc(-c2nc3ccccc3nc2-c2ccccc2)cc1OC | . | - | - | - | . | .
COCC(=O)N1CCc2nc(-c3ccc(OC)cc3C)c3c(c2C1)CO[C@@H](c1ccccc1)C3 | ? | - | . | . | -[13.5 µM] | -[11.4 µM]
Cc1cc(C)nc(Nc2ccc(O)cc2)n1 | . | - | - | - | . | .
SMILES | Lamin A splicing | Sfp PPTase inh | G9a inh | miR-21 reporter | ALDH1A1 block | JMJD2E inh
CC1=C(C(=O)OCc2ccccc2)C(c2ccccc2[N+](=O)[O-])NC(=O)N1C (stereo unspecified) | . | - | 40µM | - | . | .
CCCCN(C(=S)NC(=O)c1ccccc1)c1c(N)n(Cc2ccccc2)c(=O)[nH]c1=O | - | - | - | - | ? | -
CCOC(=O)c1c(-c2ccccc2)csc1NC(=O)C(C)NCCCN1CCOCC1 (stereo unspecified) | . | 39.8µM | 11.2µM | - | - | ?
CCN(CC)S(=O)(=O)c1ccc(N2CCOCC2)c(NC(=O)CC(C)(C)C)c1 | . | ? | 79.4µM | - | . | -
CCn1c(=O)c([N+](=O)[O-])c(NCCc2ccccc2)c2ccccc21 | - | - | - | - | ? | -
Cc1ccccc1NC(=S)NNC(=O)c1csc2c1CCC(C)C2 (stereo unspecified) | ? | - | -[12.7 µM] | - | 20µM | -
OC(CC#CCN1CCOCC1)(c1ccccc1)c1ccccc1 | . | - | ? | - | . | .
COC(=O)C1=C(CSc2nc3ccccc3s2)NC(=O)NC1c1ccc(F)cc1 (stereo unspecified) | ? | - | 40µM | - | ? | -
CCn1c(O)c(C=Nc2ccccc2)n(-c2ccccc2)c1=S | - | 79µM | 7.9µM | - | ? | -
O=C1OC(c2ccc(Cl)cc2)=C/C1=C/c1cccnc1 | . | - | 56.2µM | - | . | .
Cc1cc(C)nc(Nc2ccc(N3CCCC3)cc2)n1 | - | 79µM | ? | - | ? | ?
COc1ncc2nc(C)c(=O)n(CCc3ccccc3)c2n1 | - | - | -[0.501 µM] | . | ? | .
Cc1ccc(NC(=O)N2CCc3cc(S(=O)(=O)N4CCC(C)CC4)ccc32)cc1C | . | . | - | - | . | .
CC(C)CN(C(=O)COC(=O)c1ccccc1NCc1ccco1)c1c(N)n(Cc2ccccc2)c(=O)[nH]c1=O | . | . | - | . | . | .
O=C(COC(=O)CN1C(=O)c2ccccc2C1=O)NC1CCCC1 | . | - | - | - | . | .
CCOc1cc(/C=C2\SC(=S)N(C(C(=O)O)c3ccccc3)C2=O)ccc1O (stereo unspecified) | . | 39.8µM | 44.7µM | - | 31.6µM | -
O=C(NC1CCCCC1)c1ccc2c(c1)N(Cc1ccccc1Cl)C(=O)c1ccccc1S2 | - | . | - | - | . | .
CCOc1ccc2c(c1)n([O-])c1c([n+]2=O)CCCC1 | - | 20µM | ? | - | ? | ?
CCN1C/C(=C/c2sccc2C)c2nc3ccccc3c(C(=O)O)c2C1 | . | - | - | - | . | -
COC(=O)C(Cc1cccc(C)n1)(c1ccccc1)c1ccccc1 | . | - | - | - | . | .
CCOc1cccc2sc(N(CCN(CC)CC)C(=O)c3ccc(S(=O)(=O)N4CCCC4)cc3)nc12 | . | - | - | - | . | .
NC(N)=NC(N)=Nc1ccc2ccccc2c1 | - | - | 79µM | - | - | ?
COc1cccc(NC(=O)N2CCN(c3cccc(C)c3)C(C)C2)c1 (stereo unspecified) | - | - | - | - | ? | -
CC1CCN(C(=O)CN2c3ccc(Br)cc3-c3ccccc3S2(=O)=O)CC1 | - | . | - | - | . | .
CC(C)CNc1cc(NC2CCCCC2)c2c3c(onc13)-c1ccccc1C2=O | . | . | 10µM | - | . | .
SMILES | Lamin A splicing | Sfp PPTase inh | G9a inh | miR-21 reporter | ALDH1A1 block | JMJD2E inh
COCCN(C(=O)COC(=O)c1ccc2c(c1)OCCO2)c1c(N)n(Cc2ccccc2)c(=O)[nH]c1=O | . | . | - | . | . | .
CCS(=O)(=O)N1Cc2ccccc2CC1C(=O)N(C)Cc1ccc(OC)c(F)c1 (stereo unspecified) | . | - | - | - | . | .
CCCCn1c(N)c(N(CCC(C)C)C(=O)C(C)N2C(=O)c3ccccc3C2=O)c(=O)[nH]c1=O (stereo unspecified) | . | . | 13µM | . | . | .
Cc1cccc(C(=O)OCN2C(=O)c3ccccc3C2=O)c1[N+](=O)[O-] | . | - | - | - | . | .
CN(C(=O)c1cc(COc2ccc(F)c(F)c2)on1)C1CCOC1 (stereo unspecified) | . | - | - | - | . | .
COc1ccc(N(Cc2cccs2)C(=O)COc2cccc(C)c2C)cc1 | ? | . | - | - | . | .
O=C(NC1CCCCC1)C(c1ccc2ncccc2c1)N(Cc1ccc2c(c1)OCO2)C(=O)c1cccs1 (stereo unspecified) | - | - | ? | - | 5µM | -
COc1ccc(NC(=O)C2CCN(S(=O)(=O)c3cccc4nonc34)CC2)cc1 | . | - | 45µM | - | . | .
Cc1ccc(C(=O)OCC(=O)NNC(=O)c2ccc([N+](=O)[O-])cc2)o1 | . | . | -[0.501 µM] | . | . | .
